In publication PMC12820563, “FoxP3 forms a head-to-head dimer in vivo and stabilizes its multimerization on adjacent microsatellites”:
The full ranking holds about 16,000 sequences; the median of “rpm ratio (pull-down/input)” is about 0.5, and the highest 2% start at about 5.5. This is one part of a sample in which the highest values are shown more often than they occur.

Each sequence was assayed against T1, MBP-FoxP3dN (Mus musculus, UniProt Q99JB6 188-423) (assay: PD-seq (MBP pull-down with sequencing); 20 mM Tris-HCl pH 7.5, 100 mM NaCl, 1.5 mM MgCl2, 0.4 uM protein, 0.1 uM dsDNA library, 30 min, room temperature, amylose pull-down; high values mean tight binding). Conditions: protein: recombinant; tags: His6-MBP; chain copies: 2; dsDNA, one strand shown.
T1 sequence: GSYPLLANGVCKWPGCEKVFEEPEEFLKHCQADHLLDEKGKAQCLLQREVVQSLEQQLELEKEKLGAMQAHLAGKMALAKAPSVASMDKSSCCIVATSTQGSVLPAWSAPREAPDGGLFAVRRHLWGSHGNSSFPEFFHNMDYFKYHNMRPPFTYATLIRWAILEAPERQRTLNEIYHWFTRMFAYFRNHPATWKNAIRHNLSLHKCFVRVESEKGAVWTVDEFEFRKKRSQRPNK
Method in brief: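 His6-MBP-tagged mouse FoxP3 or FoxP1 fragment lacking the N-terminus, expressed in E. coli, was mixed at 0.4 µM with 0.1 µM Klenow-filled double-stranded degenerate DNA library. Incubation was 30 min at room temperature in Tris pH 7.5 buffer with NaCl and MgCl2. Complexes were caught on amylose resin and washed three times; DNA was released with proteinase K, PCR-barcoded and Illumina-sequenced. Binding is reads-per-million enrichment, pull-down over input, with replicates pooled.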
For “GATGATTGTTCTCCCAGCTGATGAATTCTGTTGATCGAGTAAACAAATTTTCCTAATCTTTCTGTTCAAGCGCCATCTAC”, the binding signal was 6.26 RPM ratio (pull-down/input). “GATGATTGTTCTCCCAGCTGATGAATTTTTTTGATCGAGTAAACAAATTTTCCTAATCTTTCTGTTCAAGCGCCATCTAC” was tested, and the binding signal was 0.23 RPM ratio (pull-down/input). With “GATGATTGTTCTCCCAGCTGATGAATTTGCGCATTCGAGTAAACAAATTTTCCTAATCTTTCTGTTCAAGCGCCATCTAC” the binding signal was 7.07 RPM ratio (pull-down/input). With “GATGATTGTTCTCCCAGCTGATGAATTTTTGTCATCGAGTAAACAAATTTTCCTAATCTTTCTGTTCAAGCGCCATCTAC” the binding signal was 0.666 RPM ratio (pull-down/input). With “GATGATTGTTCTCCCAGCTGATGAATTGTTAGTGTCGAGTAAACAAATTTTCCTAATCTTTCTGTTCAAGCGCCATCTAC” the binding signal was 4.19 RPM ratio (pull-down/input). In the case of “GATGATTGTTCTCCCAGCTGATGAATTGAGTTAATCGAGTAAACAAATTTTCCTAATCTTTCTGTTCAAGCGCCATCTAC”, the binding signal is reported as 0.369 RPM ratio (pull-down/input). In the case of “GATGATTGTTCTCCCAGCTGATGAATTTGTCATCTCGAGTAAACAAATTTTCCTAATCTTTCTGTTCAAGCGCCATCTAC”, the binding signal is reported as 6.03 RPM ratio (pull-down/input). With “GATGATTGTTCTCCCAGCTGATGAATTTTGCCACTCGAGTAAACAAATTTTCCTAATCTTTCTGTTCAAGCGCCATCTAC” the binding signal was 5.96 RPM ratio (pull-down/input). With “GATGATTGTTCTCCCAGCTGATGAATTTTTTTTATCGAGTAAACAAATTTTCCTAATCTTTCTGTTCAAGCGCCATCTAC” the binding signal was 0.295 RPM ratio (pull-down/input). For “GATGATTGTTCTCCCAGCTGATGAATTATGACACTCGAGTAAACAAATTTTCCTAATCTTTCTGTTCAAGCGCCATCTAC”, the binding signal was 2.61 RPM ratio (pull-down/input). With “GATGATTGTTCTCCCAGCTGATGAATTGAATGTGTCGAGTAAACAAATTTTCCTAATCTTTCTGTTCAAGCGCCATCTAC” the binding signal was 1.26 RPM ratio (pull-down/input). In the case of “GATGATTGTTCTCCCAGCTGATGAATTTAAGGCATCGAGTAAACAAATTTTCCTAATCTTTCTGTTCAAGCGCCATCTAC”, the binding signal is reported as 0.732 RPM ratio (pull-down/input). With “GATGATTGTTCTCCCAGCTGATGAATTCCGCCTTTCGAGTAAACAAATTTTCCTAATCTTTCTGTTCAAGCGCCATCTAC” the binding signal was 5.55 RPM ratio (pull-down/input). “GATGATTGTTCTCCCAGCTGATGAATTCGTTTTGTCGAGTAAACAAATTTTCCTAATCTTTCTGTTCAAGCGCCATCTAC” was tested, and the binding signal was 3.54 RPM ratio (pull-down/input). For “GATGATTGTTCTCCCAGCTGATGAATTGTGTTGATCGAGTAAACAAATTTTCCTAATCTTTCTGTTCAAGCGCCATCTAC”, the binding signal was 7.06 RPM ratio (pull-down/input). With “GATGATTGTTCTCCCAGCTGATGAATTCGTTTTTTCGAGTAAACAAATTTTCCTAATCTTTCTGTTCAAGCGCCATCTAC” the binding signal was 2.58 RPM ratio (pull-down/input). In the case of “GATGATTGTTCTCCCAGCTGATGAATTGATTGTGTCGAGTAAACAAATTTTCCTAATCTTTCTGTTCAAGCGCCATCTAC”, the binding signal is reported as 3.72 RPM ratio (pull-down/input). “GATGATTGTTCTCCCAGCTGATGAATTGCCATCCTCGAGTAAACAAATTTTCCTAATCTTTCTGTTCAAGCGCCATCTAC” was tested, and the binding signal was 0.935 RPM ratio (pull-down/input). In the case of “GATGATTGTTCTCCCAGCTGATGAATTGCCTCTCTCGAGTAAACAAATTTTCCTAATCTTTCTGTTCAAGCGCCATCTAC”, the binding signal is reported as 1.04 RPM ratio (pull-down/input). For “GATGATTGTTCTCCCAGCTGATGAATTTGGTTGGTCGAGTAAACAAATTTTCCTAATCTTTCTGTTCAAGCGCCATCTAC”, the binding signal was 2.96 RPM ratio (pull-down/input). With “GATGATTGTTCTCCCAGCTGATGAATTGTTCACGTCGAGTAAACAAATTTTCCTAATCTTTCTGTTCAAGCGCCATCTAC” the binding signal was 0.396 RPM ratio (pull-down/input). In the case of “GATGATTGTTCTCCCAGCTGATGAATTTTGCATGTCGAGTAAACAAATTTTCCTAATCTTTCTGTTCAAGCGCCATCTAC”, the binding signal is reported as 6.69 RPM ratio (pull-down/input). In the case of “GATGATTGTTCTCCCAGCTGATGAATTTTGCGCATCGAGTAAACAAATTTTCCTAATCTTTCTGTTCAAGCGCCATCTAC”, the binding signal is reported as 1.98 RPM ratio (pull-down/input). In the case of “GATGATTGTTCTCCCAGCTGATGAATTCTAAAGCTCGAGTAAACAAATTTTCCTAATCTTTCTGTTCAAGCGCCATCTAC”, the binding signal is reported as 0.248 RPM ratio (pull-down/input). “GATGATTGTTCTCCCAGCTGATGAATTGGGTGAGTCGAGTAAACAAATTTTCCTAATCTTTCTGTTCAAGCGCCATCTAC” was tested, and the binding signal was 0.443 RPM ratio (pull-down/input). For “GATGATTGTTCTCCCAGCTGATGAATTTAGCTGTTCGAGTAAACAAATTTTCCTAATCTTTCTGTTCAAGCGCCATCTAC”, the binding signal was 1.7 RPM ratio (pull-down/input). For “GATGATTGTTCTCCCAGCTGATGAATTGTATCTCTCGAGTAAACAAATTTTCCTAATCTTTCTGTTCAAGCGCCATCTAC”, the binding signal was 1.51 RPM ratio (pull-down/input). With “GATGATTGTTCTCCCAGCTGATGAATTCTCCCATTCGAGTAAACAAATTTTCCTAATCTTTCTGTTCAAGCGCCATCTAC” the binding signal was 0.243 RPM ratio (pull-down/input). In the case of “GATGATTGTTCTCCCAGCTGATGAATTTGTGTGTTCGAGTAAACAAATTTTCCTAATCTTTCTGTTCAAGCGCCATCTAC”, the binding signal is reported as 5.99 RPM ratio (pull-down/input). With “GATGATTGTTCTCCCAGCTGATGAATTAGGACATTCGAGTAAACAAATTTTCCTAATCTTTCTGTTCAAGCGCCATCTAC” the binding signal was 0.784 RPM ratio (pull-down/input). “GATGATTGTTCTCCCAGCTGATGAATTTGTGCATTCGAGTAAACAAATTTTCCTAATCTTTCTGTTCAAGCGCCATCTAC” was tested, and the binding signal was 7.63 RPM ratio (pull-down/input). “GATGATTGTTCTCCCAGCTGATGAATTTTCTTTATCGAGTAAACAAATTTTCCTAATCTTTCTGTTCAAGCGCCATCTAC” was tested, and the binding signal was 1.27 RPM ratio (pull-down/input). For “GATGATTGTTCTCCCAGCTGATGAATTGGGTGGATCGAGTAAACAAATTTTCCTAATCTTTCTGTTCAAGCGCCATCTAC”, the binding signal was 0.423 RPM ratio (pull-down/input).
